# Inconclusive results are not listed. Calls of active or inactive are those of the source. Calls follow the shape of the dose curve; as a rule, active = well fitted activation curve with a large enough effect; inconclusive = small, poorly fitted or top-dose-only effect; inactive = flat fitted curve, though single readings scatter.
# Assay: qHTS assay to identify small molecule phospholipidosis (PLD) inducers (AID 1259344)
# Conditions: HepG2 phospholipidosis, LipidTOX Red imaging, 24 h; series mostly up to 38.3 µM
# Description: National Center for Advancing Translational Sciences [NCATS]
# Drug-induced Phospholipidosis (PLD) caused by cationic amphiphilic drugs is characterized by the appearance of unicentric or multicentric-lamellar bodies when viewed under electron microscope. Electron microscopy is the gold standard method for PLD detection, however, this method is time-consuming and labor intensive, making it unsuitable for evaluating a large set of compounds. A cell-based phospholipidosis assay has been developed using the LipidTox reagent in HepG2 cells and miniaturized into a 1536-well plate format. Drug induced phospholipid accumulation is stained with the LipidTox dyes in red color which then is determined using an automated high content screening system.
# HepG2 cells are dispensed at 900 cells/3 uL/well into Collagen I-coated 1536-well black-wall/clear-bottom assay plates (Greiner Bio-One, Monroe, NC) using the Multidrop Combi 8 channel dispenser (Thermo Fisher, Waltham, MA, USA). The assay plates are incubated at 37 C for 4 hours to allow the cell attachment. 3 uL of 1:500 LipidTOX Red dye is added using the dispenser, and then 23 nL compounds are added via a Wako Pintool station (Wako Automation, San Diego, CA). Amiodarone, a known PLD inducer, was used as a positive control and DMSO was used as a negative control. The assay plates were then incubated at 37 C for 24 hours.
# For fixations, 4 uL of 8% paraformaldehyde fixative solution containing 10 ug/mL Hoechst 33342 in Dulbecco's phosphate-buffered saline (DPBS) is added using a Kalypsys washer/dispenser (Kalypsys, San Diego, CA, USA). After incubation at room temperature for 30 min, the assay plates are washed once with DPBS using a Kalypsys washer/dispenser. The assay plates are then sealed and stored at 4 C before imaging. The fluorescence intensities (595 nm excitation, 615 nm emission for LipidTOX; 352 nm excitation, 461 nm emission for Hoechst 33342) are measured using an ImageXpress Micro Widefield High Content Screening System (Molecular Devices, Sunnyvale, CA, USA) with a 20x Plan Fluor objective. Images are acquired for one site in each well and analyzed with the MetaXpress software (Molecular Devices) using the Transfluor module. Several algorithmic outputs, such as pit count per well, pit count per cell, pit integrated intensity per well, and pit integrated intensity per cell, are used for quantitative image analysis for PLD.
# % is scaled to controls: 0 for no effect and ±100 for the full control effect.
Compound,outcome,PLD induction
O=[N+]([O-])c1ccc([As](=O)(O)O)cc1,inactive,–
CN(C)[C@@H]1C(=O)C(C(N)=O)=C(O)[C@@]2(O)C(=O)C3=C(O)c4c(O)cccc4[C@@](C)(O)[C@H]3C[C@@H]12,inactive,–
Clc1ccccc1Cl,inactive,–
COc1ccc2c3c1O[C@H]1[C@@H](O)C=C[C@H]4[C@@H](C2)N(C)CC[C@@]341,inactive,–
CN(C)CCO,inactive,–
NCC(O)c1ccc(O)cc1 (configuration not stated),inactive,–
NCCc1ccc(O)cc1,inactive,–
C#CCN(C)[C@H](C)Cc1ccccc1,inactive,–
CN1C(=O)CN=C(c2ccccc2)c2cc(Cl)ccc21,inactive,–
Nc1ccccc1C(=O)O,inactive,–
OC(O)C(Cl)(Cl)Cl,inactive,–
O=c1n(Cl)c(=O)n(Cl)c(=O)n1Cl,inactive,–
COC(=O)c1ccccc1C(=O)OC,inactive,–
Clc1ccc(Cl)cc1,inactive,–
CC1OC(C)OC(C)O1 (configuration not stated),inactive,–
CC(NC(C)(C)C)C(=O)c1cccc(Cl)c1 (configuration not stated),inactive,–
CC(C)=C[C@@H]1[C@@H](C(=O)OCc2coc(Cc3ccccc3)c2)C1(C)C,inactive,–
OCCN(CCO)CCO,–,10.3% [at 7.66 µM] (inactive)
CCOC(=O)c1ccccc1C(=O)OCC,inactive,–
O=[N+]([O-])c1ccccc1,inactive,–
C[C@]12CC[C@H]3[C@@H](CC[C@@]45O[C@@H]4C(O)=C(C#N)C[C@]35C)[C@@H]1CC[C@@H]2O,inactive,–
O=C(NC(=O)c1c(F)cccc1F)Nc1cc(Cl)c(OC(F)(F)C(F)C(F)(F)F)cc1Cl (configuration not stated),inactive,–
